Screening results (PubChem BioAssay)
HPGD block: qHTS Assay for Inhibitors of HPGD (15-Hydroxyprostaglandin Dehydrogenase); 15-hydroxyprostaglandin dehydrogenase [NAD(+)] (Homo sapiens), P15428; purified HPGD, NADH fluorescence kinetic, PGE2 substrate; Potency, µM, usual class: inhibitors; 150,000 tested, 4.3% active; AID 894, 2007; active = well fitted inhibition curve with a large enough effect, not every such curve was filed as active; inconclusive = small, poorly fitted or top-dose-only effect, or another doubt; inactive = no such curve, though single readings can be large or run the other way
Target sequence (P15428 whole entry, looked up): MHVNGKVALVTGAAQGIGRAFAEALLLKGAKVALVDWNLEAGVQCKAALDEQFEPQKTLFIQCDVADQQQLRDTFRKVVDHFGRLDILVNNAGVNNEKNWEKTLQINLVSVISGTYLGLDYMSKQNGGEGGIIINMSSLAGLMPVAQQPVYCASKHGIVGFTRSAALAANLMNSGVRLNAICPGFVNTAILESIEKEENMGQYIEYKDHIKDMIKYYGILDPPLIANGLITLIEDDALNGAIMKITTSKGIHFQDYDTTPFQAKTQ
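20 nM HPGD preincubated 15 min at room temperature with compound in 50 mM Tris-HCl pH 8, 0.01% Tween 20. Started with 1 mM NAD+ and 30 uM prostaglandin E2; NADH fluorescence (360/450 nm) read 5 times over 30-s intervals, last minus first.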
HttQ103 aggreg: qHTS Multiplex Assay to Identify Dual Action Probes in a Cell Model of Huntington: Aggregate Formation (GFP). PC12 HttQ103-GFP aggregates, Acumen cytometry, 40 h. Potency, µM (series often up to 46.1 µM), usual class: inhibitors. 220,000 tested, 1.1% active. AID 1688, 2009; also: nearly all actives have a fitted effect of over 60% in size
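PC12 cells with ecdysone-inducible HTT exon1 Q103-GFP, induced by 100 nM tebufenozide, given compounds in a concentration series. GFP aggregates (1–25 um, 6 SD above background) counted in lysates by laser-scanning cytometry, 488 nm excitation.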
ALDH1A1 block: qHTS Assay for Inhibitors of Aldehyde Dehydrogenase 1 (ALDH1A1) | Aldehyde dehydrogenase 1A1 (Homo sapiens), P00352 | 220,000 tested, 7.3% active | Potency, µM (titrated, usually from 75.3 µM), hits mostly inhibitors | Purified ALDH1A1, NADH fluorescence, propionaldehyde substrate; active = well fitted inhibition curve with a large enough effect, not every such curve was filed as active; inconclusive = small, poorly fitted or top-dose-only effect, or another doubt; inactive = no such curve, though single readings can be large or run the other way
Target sequence (P00352 whole entry, looked up): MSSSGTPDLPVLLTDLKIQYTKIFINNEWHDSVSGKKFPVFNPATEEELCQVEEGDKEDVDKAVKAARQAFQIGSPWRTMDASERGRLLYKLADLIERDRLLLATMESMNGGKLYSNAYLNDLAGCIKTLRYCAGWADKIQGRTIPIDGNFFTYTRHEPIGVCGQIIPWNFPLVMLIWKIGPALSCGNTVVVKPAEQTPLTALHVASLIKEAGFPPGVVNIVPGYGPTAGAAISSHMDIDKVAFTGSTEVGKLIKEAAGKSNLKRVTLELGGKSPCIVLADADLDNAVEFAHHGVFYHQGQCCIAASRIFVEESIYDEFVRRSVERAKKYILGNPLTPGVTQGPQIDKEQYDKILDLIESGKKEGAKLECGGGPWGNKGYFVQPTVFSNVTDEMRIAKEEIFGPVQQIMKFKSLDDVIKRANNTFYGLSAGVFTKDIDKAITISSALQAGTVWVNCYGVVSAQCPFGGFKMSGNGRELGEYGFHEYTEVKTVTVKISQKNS
HTT ATP protect: qHTS Multiplex Assay to Identify Dual Action Probes in a Cell Model of Huntington: Cytoprotection (ATP); 230,000 tested, 0.14% active; PC12 HTT-Q103 induced, cytoprotection, ATP luminescence, 40 h; Potency, µM (titrated, usually from 56.4 µM), hits mostly activators; also: nearly all actives have a fitted effect of over 45% in size
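Huntington model: PC12 line, ecdysone-inducible HTTQ103 exon1–GFP, tebufenozide 100 nM. Test articles in a dose series. Endpoint luminescence from cellular ATP.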
LMNA splice mod: qHTS Assay for Modulators of Lamin A Splicing | HeLa LMNA splicing GFP/RFP minigene ratio, 48 h | Potency, µM (series often up to 46.1 µM), usual class: inhibitors | 200,000 tested, 0.01% active; active = well fitted inhibition curve with a large enough effect in the signal ratio, with a control signal flat, not every such curve was filed as active; inconclusive = small, poorly fitted or top-dose-only effect, or effect the other way, or a change in a side signal; the % refers to the signal ratio
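S3 HeLa stable clones carrying a lamin A-EGFP splicing minigene plus DsRed2 were seeded at 600 cells/well in Opti-MEM with 2% FBS, pin-dosed and incubated 48 h at 37°C. Acumen cytometry (488 nm) gave the GFP/RFP total-intensity ratio.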
Luc counter: Counterscreen for Luciferase (Kinase-Glo TM) Inhibition; Luciferin 4-monooxygenase (Photuris pensylvanica), Q27757; Kinase-Glo luciferase, ATP luminescence, 8 min; Potency, µM (top dose mostly 38.3 µM), actives largely listed as inhibitors; 200,000 tested, 0.28% active; AID 1379, 2008; also: nearly all actives have a fitted effect of over 60% in size
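Inhibition of Kinase-Glo luciferase light generation was assessed at 10 uM ATP in pH 7.2 imidazole buffer, with luminescence measured after eight minutes at ambient temperature.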
Large screens that a line does not name were inactive. Hits are enriched below; roughly 9% of the tested compounds scored in any of these assays. Unless noted, calls follow the shape of the dose curve; as a rule, active = well fitted curve in the direction sought with a large enough effect; inconclusive = small, poorly fitted or top-dose-only effect, or another doubt; inactive = no such curve, though single readings can be large; an effect the other way counts as inactive or inconclusive.

CCn1ccc(=N)cc1	none
CC(C)(C)c1ccc(OCc2ccc(C(=O)N/N=C3\CC4CC=CC34)cc2)cc1 (configuration not stated)	LMNA splice mod inconclusive
N=C1S/C(=C\c2cn[nH]c2-c2ccc(F)cc2)C(=O)N1c1ccccc1F	HPGD block 13µM, HttQ103 aggreg inconclusive
Cn1cnnc1SC(C(=O)Nc1ccc(F)cc1)c1ccccc1 (configuration not stated)	none
Fc1ccc(CNC(=S)Nc2ccc(OC(F)F)cc2)cc1	HttQ103 aggreg inconclusive, ALDH1A1 block inconclusive, LMNA splice mod inconclusive
Nc1nc(SCc2ccccc2)[nH]c(=O)c1-c1ccccc1	HttQ103 aggreg inconclusive, ALDH1A1 block 14µM
COc1ccccc1N1C(=O)CC(Sc2n[nH]c(-c3cccc(C)c3)n2)C1=O (configuration not stated)	HPGD block inconclusive, HttQ103 aggreg inconclusive, ALDH1A1 block 2µM
COc1ccc(CNc2ncncc2-c2c(C)noc2C)c(OC)c1	none (no result: HPGD block, HttQ103 aggreg, Luc counter)
N#CC1=C(SCC(=O)Nc2ccc(C(=O)O)cc2)NC(=O)CC1c1ccco1 (configuration not stated)	ALDH1A1 block 13µM (no result: HPGD block, Luc counter)
CSc1ccc(S(=O)(=O)Nc2ccc(S(=O)(=O)Nc3ccc(C)cc3)cc2)cc1	ALDH1A1 block 8.9µM
COC(=O)c1c(C)[nH]c(O)c1C=Nc1ccc(C(C)C)cc1	HPGD block 25µM, ALDH1A1 block inconclusive
O=C(CSc1nnnn1-c1cccc2ccccc12)Nc1ccc(N2CCOCC2)c(Cl)c1	HttQ103 aggreg inconclusive, ALDH1A1 block 1.8µM
Cc1nc2ccccn2c1C(=O)NNS(=O)(=O)c1ccc(Cl)cc1	ALDH1A1 block 8.91µM (no result: HPGD block, LMNA splice mod, Luc counter)
COc1ccc(-c2nc3c(c4c2C[C@H](c2ccccc2)OC4)CN(C(=O)N[C@@H](C)c2ccccc2)CC3)c(C)c1	ALDH1A1 block 3.55µM (no result: HttQ103 aggreg)
CN(C)S(=O)(=O)c1cccc(NC(=S)Nc2cc(Cl)cc(Cl)c2)c1	ALDH1A1 block inconclusive
NCCc1nnc(SCc2ccc(F)cc2)o1	none
COc1ccccc1NC(=S)NCCN1CCOCC1	none (no result: HTT ATP protect)
CCN1C(=O)/C(=C\C(=O)c2cccs2)c2cc(Br)ccc21	ALDH1A1 block 11.2µM (no result: HPGD block, HTT ATP protect)
O=C(NCCN1CCOCC1)c1ccc(CSCc2cccc(Cl)c2)o1	none (no result: HPGD block, LMNA splice mod)
O=[N+]([O-])c1ccc(N2CCN(S(=O)(=O)c3ccccc3[N+](=O)[O-])CC2)cc1N1CCc2ccccc2C1	none
CCOc1ccc(-c2csc(Cn3c(CN4CCN(C)CC4)nc4ccccc4c3=O)n2)cc1	ALDH1A1 block 14.1µM (no result: HPGD block, Luc counter)
Nc1c2c(nc3sc4c(c13)CCCC4)-c1ccccc1CC2	none (no result: HPGD block, ALDH1A1 block, LMNA splice mod, Luc counter)
C=CCOC(=O)C1=C(C)NC(SCC(=O)Nc2ccc(C)c(Cl)c2)=C(C#N)C1c1ccco1 (configuration not stated)	HPGD block inconclusive, ALDH1A1 block inconclusive
CC(C)(C)c1cnnn1-c1ccc(NC(=O)c2ccc3c(c2)OCO3)cc1	ALDH1A1 block 12µM
Cc1ccc(-c2c(C#N)c(N)nc3c2CCCCC3)cc1	HPGD block inconclusive, ALDH1A1 block inconclusive
CC(=O)c1c(C)[nH]c(C2=NNC(=NCc3ccccc3)SC2)c1C	ALDH1A1 block 28µM (no result: HPGD block)
c1csc(-c2nn3c(C4COc5ccccc5O4)nnc3s2)c1 (configuration not stated)	HPGD block 8.9µM, ALDH1A1 block 8.9µM
CCCc1cc(=O)[nH]c(SCc2ccc(Cl)cc2)n1	HPGD block 16µM
Cc1ccc(C(=O)Cn2c(C(=O)/C=C/c3ccccc3)nc3ccccc32)cc1	HttQ103 aggreg 11.2µM, ALDH1A1 block inconclusive, LMNA splice mod inconclusive
COC(=O)c1sccc1NC(=S)N1CC(C)CC(C)C1 (configuration not stated)	HPGD block inconclusive, ALDH1A1 block 7.9µM
O=C(COc1ccccc1[N+](=O)[O-])N/N=C/c1ccc(O)c([N+](=O)[O-])c1	ALDH1A1 block 25µM (no result: HPGD block)
CCCNC(=O)c1ccc(Cl)cc1Cl	none (no result: HPGD block, ALDH1A1 block, LMNA splice mod, Luc counter)
COc1ccc(-c2nc3c(c4c2C[C@H](c2ccccc2)OC4)CN(C(=O)c2cc(I)ccc2F)CC3)c(C)c1	ALDH1A1 block 1.12µM, LMNA splice mod inconclusive (no result: HttQ103 aggreg)
O=C(CSc1ncc(-c2ccc(F)cc2)n1Cc1ccco1)Nc1ccc2c(c1)OCO2	LMNA splice mod inconclusive
CC(Oc1ccc(F)cc1)C(=O)NN (configuration not stated)	ALDH1A1 block 5.01µM (no result: HTT ATP protect)
CN1CCN(NS(=O)(=O)c2ccc(Cl)s2)CC1	ALDH1A1 block inconclusive
CCN[C@@H]1CN(CCCOC)S(=O)(=O)c2sc(S(N)(=O)=O)cc21	LMNA splice mod inconclusive
O=C1c2ccccc2C(=O)N1CCCOc1ccccc1	none
COc1ccc2c(c1OC)C(=O)N1N=C(c3ccc(Cl)cc3)CC21 (configuration not stated)	ALDH1A1 block 11µM
COc1ccc(Oc2cnn(-c3ccccc3)c(=O)c2Br)cc1	ALDH1A1 block 25µM (no result: HPGD block, LMNA splice mod)
Cc1cccc(NC(=O)CSc2nnc(CNC(=O)c3ccc(S(=O)(=O)N(C)C)cc3)n2-c2cccc(C)c2)c1	ALDH1A1 block inconclusive
CCc1cc[n+](C2=C([O-])c3ccccc3C(=O)/C2=N\S(=O)(=O)c2cccs2)cc1	HttQ103 aggreg inconclusive, ALDH1A1 block inconclusive, LMNA splice mod inconclusive (no result: HTT ATP protect)
N#Cc1cccc(-c2nc(NCCN3CCOCC3)c3ccccc3n2)c1	ALDH1A1 block 17.8µM, LMNA splice mod inconclusive (no result: HPGD block, HttQ103 aggreg, Luc counter)
CC(C)C[C@@H]1NC(=O)[C@H](Cc2ccc(O)cc2)NC(=O)c2cc([N+](=O)[O-])cc(I)c2NCCC[C@@H](C(N)=O)NC1=O	none (no result: HTT ATP protect)
Nc1nc(SCC(=O)N2CCCc3ccccc32)[nH]c(=O)c1-c1ccccc1	HttQ103 aggreg inconclusive, ALDH1A1 block 22µM
COc1ccc(NC(=O)C(=O)NCC(c2cccnc2)N2CCc3ccccc3C2)cc1 (configuration not stated)	LMNA splice mod 14µM (no result: HPGD block, HttQ103 aggreg, ALDH1A1 block, HTT ATP protect, Luc counter)
O=C(CSCC(=O)N1CCCCC1)Nc1nc(-c2ccc(Cl)s2)cs1	HPGD block inconclusive, ALDH1A1 block 25.1µM
CCOC(=O)CNC(=O)C1c2ccccc2C(=O)N(c2ccc(OC)cc2)C1c1ccc(OC)cc1 (configuration not stated)	ALDH1A1 block 28µM
O=[N+]([O-])c1ccc2nc(-c3ccc(Cl)cc3)n(OCc3ccccc3)c2c1	none
O=C(O)CSc1nc2ccccc2n1C1CCCCC1	none (no result: HPGD block, LMNA splice mod)
Cc1cc(C)cc(Cn2ncc(Cl)c(Cl)c2=O)c1	HttQ103 aggreg inconclusive, ALDH1A1 block 28.2µM, LMNA splice mod inconclusive (no result: HTT ATP protect)
Cc1nnc(SCCn2c(N3CCC(C)CC3)nc3c2c(=O)n(C)c(=O)n3C)s1	none (no result: HPGD block, HttQ103 aggreg, ALDH1A1 block, LMNA splice mod, Luc counter)
O=c1c2cc(Br)ccc2nc(-c2ccc([N+](=O)[O-])cc2)n1O	HttQ103 aggreg 11µM (no result: HPGD block, LMNA splice mod)
Cc1ccccc1CSCC(=O)NC1CCCC1	HPGD block 18µM
